From PubChem BioAssay AID1578 (Sanford-Burnham Center for Chemical Genomics, 2009) come the findings set out here.

Out of some 290,000 compounds screened, about 3,000 (1%) were called active. What follows is part of a selection rich in actives, with near analogues and random picks from the rest. Unmarked numbers belong to inactive results. Cut-off read from the data, not from the text of the source: active = inhibition mostly above about 36% (no sharp cut-off); inactive = mostly below about 34%.

The assay is described as follows: inhibition of NOD1-driven NF-kB reporter – cell-based, luminescence, uHTS, primary screen (AID 1578).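 Note: HEK-293T reporter cells stimulated with the NOD1 agonist gamma-tri-DAP.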 To be noted: NOD1-driven NF-kB luciferase reporter cells, at 4 µM, stronger effect = higher value.
Turning to `CCN1C=C(Cc2ccc(F)cc2)C2=C(C1)C(c1ccc(F)cc1)C(C#N)=C(N)O2` (centres undefined), the inhibition is 21.1%.
For `CC1=C(C(=O)OCc2ccccc2)C(c2ccccc2OC(F)F)NC(=O)N1` (centres undefined), the inhibition was 11.1%.
Then `O=C(CCS(=O)(=O)Cc1ccccc1)Nc1nncs1`, with 103% (active); and `Cc1nn(C(C)(C)C)c(OC(=O)c2ccco2)c1Sc1ccccc1`, with -2.8%.
As to `O/N=C/c1ccccc1Oc1ccccc1`, the inhibition is 22.6%.
Then `Cc1ccc(NC(=O)CC2SC(=NC3CCCCC3)NC2=O)cc1` (centres undefined), with -23.2%.
Then `C=C(C)c1cccc(C(C)(C)NC(=O)Nc2cc(C)ccc2OC)c1`, with -33%; and `Cn1nccc1C(=O)N1CCN(c2cccc(C(F)(F)F)c2)CC1`, with -2.5%.
Under `Oc1ccc(Cc2ncc(C(F)(F)F)cc2Cl)cc1` stands 5.6%.
For `CCOC(=O)N1CCN(C(=O)c2c[nH]c3ccc(S(=O)(=O)N(C)c4ccc(F)cc4)cc3c2=O)CC1`, the inhibition was -23.5%.
Take `[S-]C(=Nc1ccc(Cl)cc1)N[n+]1ccccc1`: the inhibition is 104% (active).
Then `O=C(NCCc1csc(-c2ccccc2)n1)c1c(F)cccc1Cl`, with -7.4%; and `CN(C(=O)CSc1ccccc1C(=O)O)C1CCCCC1`, with -26.5%.
As for `CN(C)CCNC(=O)/C(=C/c1ccc(-c2ccc(Cl)cc2)o1)NC(=O)c1ccccc1`, the inhibition was -19.3%.
For `CC(C(=O)N(C1CC1)C1(C(=O)Nc2ccccc2)CCCC1)N1C(=O)c2ccccc2C1=O` (centres undefined), the inhibition is 7.8%.
Then `COCCNC(=O)CCCC(=O)NCCOC`, with -16.8%; and `OCCN(CC#CCC(O)(c1ccccc1)C1CCCC1)CCO` (centres undefined), with -2%.
As to `O=C(COc1ccccc1)Nc1ccc(Cl)c(-c2nc3ncccc3o2)c1`, the inhibition was -25.6%.
As for `COc1ccc(C(=O)NCCNc2ccccc2[N+](=O)[O-])cc1`, the inhibition was -34%.
Under `O=C(c1ccc(Br)c([N+](=O)[O-])c1)N1CCN(Cc2ccccc2)CC1` stands -6.4%.
As to `COc1ccc(-c2cc3nc(C)cc(-c4ccc(OC)cc4)n3n2)cc1`, the inhibition was 66.8% (active).
In the case of `COCCC(=O)N1CCC(Oc2ccc(C(=O)N3C[C@@H](C)O[C@@H](C)C3)cc2)CC1`, the inhibition was -23.9%.
Take `S=C(NCc1ccco1)N1CCN(Cc2ccco2)CC1`: the inhibition was -6.3%.
Then `Cc1cc(C(=O)CN2C(=O)c3ccccc3C2=O)c(C)n1Cc1cccs1`, with 13.2%; and `Cc1cc(C(=O)NC2CCCCC2C)c2ccccc2n1` (centres undefined), with 1.8%.
Under `C=CCn1c(=O)c2ccccc2n2c(SC(C)C(N)=O)nnc12` (centres undefined) stands -5.9%; under `COc1cccc(C(=O)NCCCNC(=O)c2ccco2)c1`, 9.1%; under `CCCN1C(=O)/C(=C/c2c(N3CCNC(=O)C3CC(=O)OCC)nc3c(C)cccn3c2=O)SC1=S` (centres undefined), -1%.
Then `CCc1ccc2oc(C(=O)NCCc3ccc(S(N)(=O)=O)cc3)cc(=O)c2c1`, with -0.9%.
Take `C/C(=N\NC(=O)c1ccccc1NC(=O)c1ccc(Cl)cc1)c1ccncc1`: the inhibition is 60.4% (active).
`CCOC(=O)c1c(C)oc2c1c(C=NC1CCS(=O)(=O)C1)c(O)c1ccccc12` (centres undefined): the inhibition was 75.8% (active).
For `CC(C)NC(=O)CN(Cc1ccc2c(c1)OCO2)C(=O)CCC(=O)Nc1ccccn1`, the inhibition was -22.2%.
Under `Cc1ccc(N(C(=O)Cn2nnc(-c3ccc(C)o3)n2)C(C(=O)NC2CCCC2)c2ccncc2)cc1` (centres undefined) stands -8.9%; under `O=C(COC(=O)/C=C/C(=O)N1CCN(c2ccccc2)CC1)NC(c1ccccc1)c1ccccc1`, 76.2% (active).
For `COc1ccccc1/C=C/C(=O)/C=C/c1ccccc1O`, the inhibition is 94.3% (active).
Take `CCOC(=O)c1cnc2ccc(C)cc2c1Nc1ccc(N2CCOCC2)cc1`: the inhibition was -17.2%.
On to `COc1ccc(NC(=O)c2ccccn2)cc1S(=O)(=O)N1CCOCC1`, for which the inhibition was -33.7%.
Then `Cc1cc(C)nc(N(C#N)S(=O)(=O)c2ccccc2)n1`, with 9.1%; and `COCCn1nnnc1CN(Cc1cc2cc(OC)c(OC)cc2[nH]c1=O)C1CCCC1`, with -13.9%.
Under `CCn1nc(C(=O)NCC(c2cccs2)N2CCOCC2)c2ccccc2c1=O` (centres undefined) stands -2.4%; under `O=C(Nc1nc2ccccc2[nH]1)c1ccccc1F`, 77.3% (active).
For the molecule `Cc1ccc(-n2cc(-c3ccccc3)c3c(N4CCOCC4)ncnc32)cc1`, the inhibition was 20.2%.
Then `Brc1cccc(CN2CCCCCC2)c1`, with -23%.
Under `Cn1c(Oc2ccc(Cl)cc2)c(C=O)c2ccccc21` stands 22.8%; under `Cc1csc(NC(=O)CSc2nc(C(C)C)nc3ccccc23)n1`, 12.9%; under `Oc1ccc(N=Nc2ccc3c(c2)OCCO3)c(O)c1`, -2.2%.
Under `COc1ccc(/C=C2\CCC(C3CCCC3)C2=O)cc1Cn1nc(C)cc1C` (centres undefined) stands 26.4%; under `Oc1ccc2ccccc2c1/C=N/c1nccs1`, -6%; under `Cc1ccc(NC(=O)Nc2cccc(C)n2)cc1`, -12.5%.
In the case of `CCn1c(SCC(=O)Nc2nc(C)c(C)s2)nnc1-c1ccco1`, the inhibition is 4.8%.
Then `Cc1ccc(OCC(=O)NNC(=O)CSc2ncc(C#N)c(N)n2)cc1`, with -22.7%; and `CCCCN1C(C)=CC(=C2C(=O)c3ccccc3C2=O)C=C1C`, with -16.5%; and `COc1ccc(C2(c3ccc(OC)cc3)NC(=O)N(CC(=O)Nc3ccccc3C(F)(F)F)C2=O)cc1`, with -18.1%.
Then `COc1ccc(-c2cc(CNC(=O)CCl)on2)cc1`, with 54.5%; and `Clc1ccc(-n2nnc(-c3cccnc3)n2)cc1Cl`, with -12.2%; and `O=C(c1ccco1)N1CCN(c2ncnc3c2nnn3Cc2ccccc2Cl)CC1`, with 11.1%.
Under `Cc1ccc2nc(-c3ccc(O)c(O)c3)cn2c1` stands -18.6%.
On to `Cc1ccc(Cn2nc(C)c(NC(=O)CCCn3nc([N+](=O)[O-])c(Cl)c3C)c2C)cc1`, for which the inhibition is -25.5%.
Under `CCOP(=O)(OCC)/C(=N/OC(=O)c1ccccc1C)C(N)=O` stands -58.9%; under `COc1ccc(C(CC(=O)c2ccccc2)CC(=O)c2ccccc2)cc1OC`, -7.4%; under `CCOc1ccccc1C1C(C#N)=C(N)Oc2cc(C)n(Cc3ccccn3)c(=O)c21` (centres undefined), 4.8%.
Under `COc1cccc(/C=N/Nc2ccccc2C(=O)O)c1O` stands -5.1%; under `COc1ccc2cc(/C=C3\SC(=S)NC3=O)c(N3CCOCC3)nc2c1`, 71.4% (active); under `Cc1cccc(N(C(=O)CNC(=O)c2ccco2)C(C(=O)NC2CCCC2)c2ccncc2)c1` (centres undefined), -12.6%.

Usually inhibition stands for the drop in the measured response relative to a control, in per cent.
